Results filed as inconclusive are left out. Active and inactive are the calls of the source. Calls come from the whole dose curve; as a rule, active = well fitted curve in the direction sought with a large enough effect; inconclusive = small, poorly fitted or top-dose-only effect, or another doubt; inactive = no such curve, though single readings can be large; an effect the other way counts as inactive or inconclusive.
What was measured:
[1] = Quantitative High-Throughput drug screen in 47 multiple myeloma cell lines against the NCATS MIPE library collection: KMS12PE_JCRB cell viability assay (AID 1918972); note: nearly all actives have a fitted effect of over 30% in size
Method in brief: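 Steps: seed 500 cells per well; pin-transfer MIPE 4.0 library; incubate 48 h at 37C, 5% CO2, humidified; add CellTiter-Glo, 5 min room temperature; read luminescence.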

[2] = Quantitative High-Throughput drug screen in 47 multiple myeloma cell lines against the NCATS MIPE library collection: MOLP8_DSMZ cell viability assay (AID 1918977); note: nearly all actives have a fitted effect of over 45% in size
Method in brief: (§1)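 Inhibition of viability over 48 h was scored by ATP content (CellTiter-Glo) in 500-cell wells. Zero and full viability were defined by media-only and DMSO-only wells.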

[3] = Quantitative High-Throughput drug screen in 47 multiple myeloma cell lines against the NCATS MIPE library collection: OCIMY1_PLB cell viability assay (AID 1918979); note: nearly all actives have a fitted effect of over 35% in size
Method in brief: as §1

[4] = Quantitative High-Throughput drug screen in 47 multiple myeloma cell lines against the NCATS MIPE library collection: NCIH929_DSMZ cell viability assay (AID 1918978); note: nearly all actives have a fitted effect of over 35% in size
Method in brief: as §1

[5] = Quantitative High-Throughput drug screen in 47 multiple myeloma cell lines against the NCATS MIPE library collection: MM1R_ATCC cell viability assay (AID 1918981); note: nearly all actives have a fitted effect of over 35% in size
Method in brief: as §1

[6] = Quantitative High-Throughput drug screen in 47 multiple myeloma cell lines against the NCATS MIPE library collection: KMS20_JCRB cell viability assay (AID 1918973); note: nearly all actives have a fitted effect of over 45% in size
Method in brief: (§2)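 qHTS of the MIPE 4.0 collection: 500 myeloma cells/well, 48 h drug exposure at 37C in 5% CO2, then CellTiter-Glo for 5 min at room temperature before luminescence reading.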

[7] = Quantitative High-Throughput drug screen in 47 multiple myeloma cell lines against the NCATS MIPE library collection: KMS21BM_JCRB cell viability assay (AID 1918974); settings: ATP luminescence, 48 h; viability: at 45.8 µM (top of the series) unless noted
Method in brief: as §2

[8] = Quantitative High-Throughput drug screen in 47 multiple myeloma cell lines against the NCATS MIPE library collection: KMS26_JCRB cell viability assay (AID 1918975); note: nearly all actives have a fitted effect of over 45% in size
Method in brief: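 Luminescent ATP measurement with CellTiter-Glo gives viability, scaled between DMSO-only wells (100%) and media-only wells (0%). Cells, 500 per well, faced library compounds for 48 hours at 37C.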

[9] = Quantitative High-Throughput drug screen in 47 multiple myeloma cell lines against the NCATS MIPE library collection: MMM1_PLB cell viability assay (AID 1918976); note: nearly all actives have a fitted effect of over 35% in size
Method in brief: as §1

[10] = Quantitative High-Throughput drug screen in 47 multiple myeloma cell lines against the NCATS MIPE library collection: MM1S_ATCC cell viability assay (AID 1918980); note: nearly all actives have a fitted effect of over 45% in size
Method in brief: as §1

Measured: Potency
Potency is the fitted concentration of half-maximal effect.

O=c1c2ccccc2nc2n1CCc1c-2[nH]c2ccccc12
inactive: [1] | [2] | [3]

CC(=O)SC[C@@H](C)C(=O)N1CCC[C@H]1C(=O)N[C@@H](Cc1ccccc1)C(=O)O
inactive: [1] | [2] | [4] | [3] | [5]

O=C(Nc1cc(C(F)(F)F)cc(C(F)(F)F)c1)c1cc(Cl)ccc1O
active: [6] 1320 nM | [7] 526 nM | [8] 1180 nM | [9] 296 nM | [2] 1480 nM | [4] 1480 nM | [3] 3320 nM | [5] 1050 nM

COc1c(OCCCN2CCOCC2)ccc2c3n(c(=NC(=O)c4cnc(N)nc4)nc12)CCN3
active: [6] 51.2 nM | [8] 407 nM | [9] 51.2 nM | [2] 28.8 nM | [4] 12.9 nM | [3] 20.4 nM | [10] 91.1 nM | [5] 81.2 nM

O=C(O)[C@H](Cc1c[nH]c2ccccc12)N1C(=O)c2ccccc2C1=O
inactive: [6] | [7] | [8] | [2]
active: [4] 54000 nM

Cc1cc(Nc2cc(NC(=O)c3c(Cl)cccc3Cl)ccn2)nc(N)n1
active: [6] 10500 nM | [7] 418 nM | [8] 16600 nM | [2] 23500 nM | [4] 9350 nM | [10] 209 nM | [5] 469 nM

CCNC(=O)Nc1ccc2ncc(Nc3ccc(C)cc3)nc2n1
active: [1] 2350 nM | [9] 14800 nM | [4] 7430 nM | [5] 18700 nM

CC(C)=CCCC(C)=CCCC(C)=CCSc1ccccc1C(=O)O
active: [6] 5260 nM | [7] 5900 nM | [9] 1320 nM | [2] 1480 nM | [4] 526 nM | [3] 33.2 nM | [10] 5260 nM | [5] 3320 nM

Clc1ccc2ncc(-c3cccc(NC4CNC4)n3)n2c1
active: [1] 5900 nM | [2] 14800 nM | [4] 20900 nM | [3] 20900 nM | [5] 16600 nM

CCn1cc(-c2ccnc3[nH]c(-c4cccc(CN(C)C)c4)cc23)c(-c2ccc(NC(=O)N(C)C)cc2)n1
active: [6] 4180 nM | [7] 662 nM | [8] 18700 nM | [9] 14800 nM | [2] 8330 nM | [4] 3320 nM | [10] 5260 nM

O=C(C=Cc1cccc(S(=O)(=O)Nc2ccccc2)c1)NO
active: [6] 1910 nM | [7] 540 nM | [8] 8550 nM | [9] 10800 nM | [2] 2410 nM | [4] 3030 nM | [3] 6790 nM | [10] 1910 nM | [5] 1210 nM

CN1CCC(CNc2ccc3ncc(-c4cccc(OC(F)(F)F)c4)n3n2)CC1
active: [6] 3320 nM | [7] 9350 nM | [8] 18700 nM | [9] 18700 nM | [2] 18700 nM | [4] 7430 nM | [3] 20900 nM | [10] 7430 nM | [5] 20900 nM

C=CC(=O)Nc1cc2c(Nc3ccc(F)c(Cl)c3)ncnc2cc1OCCCN1CCOCC1
active: [6] 526 nM | [8] 5260 nM | [9] 18700 nM | [2] 8330 nM | [4] 2640 nM | [3] 23500 nM | [10] 18700 nM | [5] 8330 nM

Cc1cn(-c2cc(NC(=O)c3ccc(C)c(Nc4nccc(-c5cccnc5)n4)c3)cc(C(F)(F)F)c2)cn1
inactive: [1] | [4] | [10]
active: [2] 20900 nM | [3] 26400 nM | [5] 18700 nM

CC(C)(C)c1cnc(CSc2cnc(NC(=O)C3CCNCC3)s2)o1
active: [6] 74.3 nM | [7] 66.2 nM | [8] 148 nM | [2] 83.3 nM | [4] 264 nM | [3] 1660 nM | [10] 66.2 nM

CC(C)CC(=O)Nc1n[nH]c2c1CN(C(=O)C1CCN(C)CC1)C2(C)C
active: [6] 1050 nM | [7] 29.6 nM | [8] 3320 nM | [2] 418 nM | [4] 743 nM | [3] 16600 nM | [10] 66.2 nM | [5] 662 nM

C=CC(=O)Nc1cc2c(Nc3ccc(F)c(Cl)c3)ncnc2cc1C#CC(C)(C)N1CCN(C)CC1
active: [6] 296 nM | [7] 332 nM | [8] 1660 nM | [9] 5260 nM | [2] 1050 nM | [4] 833 nM | [3] 4690 nM | [5] 1320 nM
